Screening results: PubChem, National Center for Advancing Translational Sciences (NCATS)
TDP1 cell CPT = DT40-hTDP1 cell growth loss with CPT. chicken DT40 Tdp1-/-;hTDP1 cells + 20 nM CPT, ATP luminescence, 48 h. Potency, µM (highest dose often 46.2 µM), inactives show at the top dose activity change, negative = growth inhibition, most hits filed as inhibitors. 420,000 compounds, 12% hits. AID 686979; further: potency means the concentration at half of the fitted maximal effect; nearly all actives have a fitted effect of over 55% in size
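Cell growth measured by CellTiter-Glo luminescence after a minimum 48 h, 37 C compound exposure with 20 nM CPT in Tdp1-knockout DT40 cells stably expressing hTDP1, seeded 400/well; qHTS titration format.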
ELG1 repair inh = ELG1-dependent DNA repair inhibition. 330,000 compounds, 2.3% hits. HEK293T ELG1-luciferase reporter, luminescence, 16 h; DNA damage induced by 5-fluorouridine. AID 504467. Potency, µM (series often up to 46.1 µM), for inactives: top-dose activity change, negative = inhibition, most hits filed as inhibitors; further: potency means the concentration at half of the fitted maximal effect; nearly all actives have a fitted effect of over 55% in size
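DMSO vehicle served as the neutral condition. Each well held 2,000 cells given 5-fluorouridine plus compound; after 16 hr at 37 °C/5% CO2, ONE-Glo was added and luciferase measured 30 min later.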
Gal4-VP16 FLuc = Gal4-VP16 reporter inhibition counter-screen; Potency, µM (titrated, usually from 53.6 µM), for inactives: at the top dose activity, negative = inhibition, hits mostly inhibitors; 310,000 compounds, 3.5% hits; Drosophila S2 Gal4-VP16 UAS-luciferase, luminescence, 20 h;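 further: Gal4-VP16 expression switched on by copper sulfate through the metallothionein promoter; potency means the concentration at half of the fitted maximal effect; nearly all actives have a fitted effect of over 50% in size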
IL-1B inflam inh = inflammasome signaling inhibition, IL-1 beta readout | THP-1 LPS/ATP IL-1B secretion, AlphaLISA, 16 h; active compounds read low | activity change, % at 57.5 µM | 360,000 compounds, 4.7% hits; in the data active means activity change below about -50%; inconclusive means mostly about -30% to -49%
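THP-1 cells pretreated 1 hr with compounds (up to 57.5 uM final), then stimulated with LPS (250 ng/mL final) plus ATP (1.25 mM final); secreted IL-1B measured by AlphaLISA after 16 hr, decreased signal indicating inhibition.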
DT40 TDP1 no CPT = qHTS for Inhibitors of human tyrosyl-DNA phosphodiesterase 1 (TDP1): qHTS in cells in absence of CPT | DT40 Tdp1-/- hTDP1 cells, no CPT, ATP luminescence, 48 h | Potency, µM (highest dose often 46.2 µM), for the others: at the top dose activity change, negative = growth inhibition, hits mostly inhibitors | 420,000 compounds, 15% hits | AID 686978, 2013; further: potency means the concentration at half of the fitted maximal effect; nearly all actives have a fitted effect of over 55% in size
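Stably hTDP1-transfected Tdp1-null chicken DT40 cells were treated with library compounds minus camptothecin and grown for at least 48 hr at 37 °C, after which cellular ATP was quantified by luminescence.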
RORg inh = ROR gamma (mouse) transcription inhibition | 310,000 compounds, 5.4% hits | P51450 | Drosophila S2 Gal4-RORgamma UAS-luciferase reporter, 20 h | Potency, µM (top dose mostly 53.6 µM), without a hit: at the top dose activity change, negative = inhibition, usual class: inhibitors; further: potency means the concentration at half of the fitted maximal effect; nearly all actives have a fitted effect of over 60% in size
Target sequence (P51450 whole entry, looked up, the tested form may be a part): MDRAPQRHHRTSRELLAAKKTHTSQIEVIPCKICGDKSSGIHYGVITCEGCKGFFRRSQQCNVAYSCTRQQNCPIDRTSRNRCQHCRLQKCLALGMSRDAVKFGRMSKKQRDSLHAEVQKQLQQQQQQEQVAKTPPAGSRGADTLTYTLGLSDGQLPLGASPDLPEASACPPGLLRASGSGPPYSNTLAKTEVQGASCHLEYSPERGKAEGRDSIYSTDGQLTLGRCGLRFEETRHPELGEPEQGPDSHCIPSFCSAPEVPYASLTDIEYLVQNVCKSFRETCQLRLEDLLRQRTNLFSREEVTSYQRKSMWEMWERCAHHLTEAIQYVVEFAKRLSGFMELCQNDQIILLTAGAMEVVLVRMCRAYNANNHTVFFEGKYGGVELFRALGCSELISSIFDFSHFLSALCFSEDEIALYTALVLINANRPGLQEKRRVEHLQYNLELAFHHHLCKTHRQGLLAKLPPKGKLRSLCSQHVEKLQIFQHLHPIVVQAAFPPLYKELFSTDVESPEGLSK
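Drosophila Schneider cells stably carrying a metallothionein-driven Gal4 DBD–ROR gamma fusion and a UAS-Photinus luciferase reporter were exposed to compound for 1 hr, then induced with copper sulfate (700 uM final) for 20 hr at ambient temperature before luminescence reading.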
The depositor's hits bear a star; ? = inconclusive; · = no result given; [ ] = another dose, or the depositor's remark. This is a sample that favours compounds with a hit; in the whole collection about 21% have one here. Unless noted, the call rests on the fitted dose curve; in most records, active means well fitted curve in the direction sought with a large enough effect; inconclusive means small, poorly fitted or top-dose-only effect, or another doubt; inactive means no such curve, though single readings can be large; an effect the other way counts as inactive or inconclusive. On the % scale 0 is the no-effect control and ±100 the full control effect.

SMILES	TDP1 cell CPT	ELG1 repair inh	Gal4-VP16 FLuc	IL-1B inflam inh	DT40 TDP1 no CPT	RORg inh
N#CC(C#N)=C1C=CC=CN1/C(=C\c1ccccc1Cl)C(=O)c1ccccc1	0.581µM*	?	3.16µM*	-73.4*	1.16µM*	6.31µM*
CCn1cc(/C=C(\NC(=O)c2ccc(C)cc2)C(=O)NCCCn2ccnc2)c2ccccc21	?	·	·	·	20.6µM*	·
CCOc1ccc(-c2cc3nc(C4CCN(C(=O)OC(C)(C)C)CC4)c(C(=O)Nc4cccc(Cl)c4C)cn3n2)cc1	18.4µM*	·	·	·	14.6µM*	·
O=C(C1=C[C@H](c2ccc(C(F)(F)F)cc2)C[C@H](OCc2ccc(CO)cc2)O1)N1CCN(Cc2ccc3c(c2)OCO3)CC1	?	?	-29.5%	·	?	-34.4%
COc1cc(/C=C/C(=O)OCC(=O)NCC(=O)Nc2cccc(C)c2C)ccc1OC(F)F	-21.8%	4.2%	·	13.9	7.5%	·
O=C(O)CSCc1nc2ccccc2[nH]1	6.7%	2.5%	-3.3%	17.7	-2.6%	-12.2%
CC(C)C[C@@H](CC(=O)N[C@H](CC(=O)N[C@@H]1CCCC[C@H]1C(=O)N[C@H](CC(=O)N[C@@H](CCC(=O)O)CC(=O)O)Cc1ccccc1)C(C)C)NC(=O)[C@@H]1CCCC[C@H]1N	·	·	2.6%	·	·	-17.8%
CCc1sc(C(=O)NCCc2ccc(S(N)(=O)=O)cc2)cc1Br	?	-4.5%	2.5%	?	16.4µM*	20.2%
C=C1CCC[C@]2(C)C[C@H]3OC(=O)C(CN[C@@H](C)c4ccccc4)[C@H]3CC12 (stereo partly drawn)	?	-10.5%	9.6%	-86.9*	?	4.9%
c1ccc(OCc2nn3c(Cn4cnc5ccccc54)nnc3s2)cc1	16.4µM*	-24.6%	1.0%	17.4	?	18.1%
CCN(CC)CC(=O)N1CCCC(C(=O)c2ccccc2OC)C1 (stereo not drawn)	2.4%	13.2%	22.1%	-6.6	2.7%	6.1%
CCOc1ccccc1NC(=O)CN1C(=O)COc2ccc(S(=O)(=O)N3CCCCCC3)cc21	?	·	·	·	20.6µM*	·
NC(CSCC(=O)O)C(=O)O (stereo not drawn)	-7.7%	·	-3.6%	·	-2.8%	6.5%
CC1NC(C)(C)Cc2c1ccc1ccccc21 (stereo not drawn)	-3.0%	1.4%	9.1%	-23.0	0.8%	-28.2%
COc1cc(OC)c(NC(=O)c2cnn(-c3cccc(Cl)c3C)c2C2CCN(C(=O)OC(C)(C)C)CC2)cc1Cl	-27.7%	·	·	·	-28.3%	·
Cc1cc(=O)[nH]c(Nc2cccc(C(F)(F)F)c2)n1	?	?	-14.8%	32.7	23.1µM*	-1.3%[10 µM]
O=C(O)C1CCN(S(=O)(=O)c2cccc3nonc23)CC1	0.0%	16.6%	3.5%	-1.7	8.3%	-7.3%
O=C(NCCc1c[nH]c2ccccc12)/C(=C\c1cccnc1)NC(=O)c1ccccc1F	-16.1%	?	4.0%	7.9	?	-2.2%
Cc1ccccc1NC(=O)c1oc(=O)c2ccccc2c1-c1ccccc1	-1.6%	-30.6%	-5.4%	28.0	?	27.5%
COc1ccc(/C=C2\SC(=S)N(CCC(=O)Nc3cccc(O)c3)C2=O)cc1OC	-7.1%	2.3%	?	52.1	-20.6%	?
O=C(C1CC1)N1CCC(c2nc(-c3ccc(S(=O)(=O)N4CCCC4)cc3)no2)CC1	?	?	-4.2%	20.3	20.6µM*	17.4%
COc1ccc(C2/C=C\CN(CC(C)C)C(C)C(=O)N2Cc2ccc(F)cc2)cc1 (stereo not drawn)	·	·	-12.6%	·	·	50.8%
COc1ccc(CCN(C(=O)C(F)(F)F)C(C(=O)NC2CCCCC2)c2ccc(C)s2)cc1 (stereo not drawn)	3.26µM*	1.6%	-20.5%	-2.5	2.82µM*	-0.5%
COC(=O)[C@]12CCCCC=C1N(CCc1ccc(OC)c(OC)c1)C(=O)[C@H](CC(=O)N1CCOCC1)C2	6.7%	·	·	-11.0	2.3%	·
CCOC(=O)Cn1c(=O)oc2cc(S(=O)(=O)NCCc3ccc(OCC)c(OCC)c3)ccc21	-22.1%	-3.3%	-4.8%	39.9	?	2.2%
SMILES	TDP1 cell CPT	ELG1 repair inh	Gal4-VP16 FLuc	IL-1B inflam inh	DT40 TDP1 no CPT	RORg inh
Cc1ccccc1CNC(=O)c1cnc2sc(N3CCC(C)CC3)nn2c1=O	-23.1%	·	·	·	-27.5%	·
COCC(=O)N1CCC2(CCCN(Cc3ccccc3)C2)CC1	0.7%	·	0.3%	·	0.0%	-7.1%
CCCC(=O)Nc1cc(C)c(O)c(-c2nc3ncccc3o2)c1	-9.3%	·	·	·	-18.6%	·
COc1ccc(O)c(/C=N/NC(=O)CCC(=O)Nc2cccc(C)c2)c1	20.6µM*	?	?	112.8	20.6µM*	12.6µM*
CCOc1ccccc1/C=N/n1c(C2CCCCC2)n[nH]c1=S	-20.9%	13.9%	?	10.0	-1.0%	4.47µM*
COCCC(=O)N1CCCC(C(=O)c2ccc(Oc3ccccc3)cc2)C1 (stereo not drawn)	-28.9%	-16.9%	-10.2%	-1.2	20.6µM*	45.0%
O=C(NCc1ccccc1)[C@@H]1CCCN1C(=O)[C@@H]1CCCN1C(=O)c1cccs1	-44.0%	·	·	-57.0*	-41.0%	·
Cc1cc(C)c(OCC(=O)NCC(c2ccco2)N2CCCCC2)c(C)c1 (stereo not drawn)	?	-1.7%	·	?	?	·
CCc1ccc(C(=O)CC2(O)C(=O)N(Cc3ccc(C)cc3)c3ccccc32)cc1 (stereo not drawn)	4.61µM*	·	·	·	2.59µM*	·
O=C1CCCCCCC(=O)[C@H](O)C[C@H](c2ccccc2)O1	-4.5%	·	·	0.0	-20.4%	·
O=[N+]([O-])c1cc(S(=O)(=O)N2CCCCCC2)ccc1Cl	?	?	3.4%	-103.5*	8.2µM*	-42.6%
CCOC(=O)CCCCC(=O)c1[nH]c(=O)[nH]c1CSc1nc2ccccc2[nH]1	2.2%	-17.0%	-6.8%	-90.9*	-7.3%	21.9%
CCCCNc1c(-c2ccccn2)nc2nc(C)cc(C)n12	?	·	·	56.7	?	·
FC(F)(F)c1cnc(N/N=C/c2ccncc2)c(Cl)c1	?	6.8%	?	-6.4	?	12.6µM*
COc1ccc(N2CCN(C(=O)c3ccc(NS(=O)(=O)c4cccs4)cc3)CC2)cc1	?	?	-11.1%	3.9	13µM*	?
Cc1ccc(C)c(CSc2nc3[nH]ncc3c(=O)[nH]2)c1	2.59µM*	?	-12.6%	-6.6	1.03µM*	-22.1%
COCCCNC(=O)c1ccc(Cn2c(=O)c3ccccc3n(CC(=O)Nc3c(C)cccc3C)c2=O)cc1	?	·	·	·	-6.5%	·
CCC(NC(=O)c1[nH]c(C)c(C(C)=O)c1C)c1ccc(Br)cc1 (stereo not drawn)	?	?	-6.0%	?	14.6µM*	11.1%
CN(Cc1nc2ccccc2c(=O)[nH]1)C(=O)c1cc2c(s1)CCCCC2	23.1µM*	-14.1%	·	35.0	16.4µM*	·
